In PubChem BioAssay (NCATS):
Values joined by “and” are separate entries in the source; they are usually repeats but may differ in a detail not shown here. Identical values can stand only once. Results filed as inconclusive are left out. Active and inactive are the calls of the source. Unless noted, calls follow the shape of the dose curve; as a rule, active = well fitted curve in the direction sought with a large enough effect; inconclusive = small, poorly fitted or top-dose-only effect, or another doubt; inactive = no such curve, though single readings can be large; an effect the other way counts as inactive or inconclusive.

What was measured:
[1] = qHTS to identify inhibitors of the type 1 interferon - major histocompatibility complex class I in skeletal muscle: primary screen against the NCATS Pharmaceutical Collection (AID 1347407);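 also: luminescence of HiBiT knocked into endogenous HLA-B as interferon-induced MHC class I level; % is scaled to controls: 0 for no effect and ±100 for the full control effect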
Outline: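 Immortalized human myoblasts (C25cl48) with HiBiT knocked into endogenous HLA-B*08:01 were stimulated with 4 ng/ml IFN-beta and treated with compounds (8-point, 1:5, top 46 uM final) for 24 h at 37 C; HiBiT lytic luminescence read.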

[2] = qHTS to identify inhibitors of the type 1 interferon - major histocompatibility complex class I in skeletal muscle: primary screen against the NCATS Mechanism Interrogation Plate v5.0 (MIPE) Libary (AID 1347411);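 also: plate controls were vehicle for no effect and reference inhibitor for full effect; nearly all actives have a fitted effect of over 65% in size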
Outline: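 HLA-B HiBit myoblasts, dexamethasone-free medium + 4 ng/ml IFN-b, 24 h compound, 11-pt 1:3 from 46 uM final. Readout: Nano-Glo HiBiT lytic luminescence after 10 min lysis, RT.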

[3] = target: Protein phosphatase 1D (Homo sapiens) (UniProt O15297); assay: RapidFire Mass Spectrometry qHTS Assay for Modulators of WT P53-Induced Phosphatase 1 (WIP1) (AID 1347424);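 also: amount of dephosphorylated VEPPL-S-QETFS peptide product formed by WIP1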; also: potency is read from the fitted curve at half-maximal effect;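 as to activity change, negative = inhibition: series mostly up to about 63 µM; plate controls were DMSO wells for no effect and GSK830371 inhibitor control at 10 µM for full effect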
Outline: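 RapidFire mass spectrometry measured dephosphorylated peptide after 5 min room-temperature reaction of 2 uM VEPPL-pS-QETFS with 10 nM WIP1 (50 mM Tris-HCl pH 7.5, 30 mM MgCl2, 0.1 mM EGTA, BSA), following 1 hr compound preincubation; 1 uM isotope-labelled product standard.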

[4] = Primary qHTS for inhibitors of La Crosse Virus (LACV) - induced cell death in SH-SY5Y cells (AID 1508616);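 also: top concentration of the series differs between compounds; 0% = infected DMSO wells and 100% = uninfected DMSO wells; higher means more rescue of cells from virus-induced death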
Outline: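 Cytopathicity rescue screen: compounds pinned onto SH-SY5Y cells, which are then infected with LACV (MOI 0.01) and held 6 days at 37C. Percent activity is scaled between infected DMSO control and uninfected DMSO control.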

[5] = target: Calcium and integrin-binding protein 1 (Homo sapiens) (UniProt Q99828); assay: Primary qHTS for Identification of Calcium Integrin Binding Protein 1 (CIB1) Competitor (AID 1508620);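 also: GST tagged CIB1 binding a fluorescein labelled alphaIIb integrin peptide tracer; top concentration of the series differs between compounds; % is scaled to controls: 0 for no effect and ±100 for the full control effect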
Outline: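 CIB1-GST (1 uM final) and compound incubated 15 min at room temperature before adding FITC-alphaIIb peptide tracer (100 nM final). Competition for binding read by fluorescence polarization (ex 480, em 540) after another 15 min at room temperature.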

[6] = Primary qHTS for small molecule stabilizers of the endoplasmic reticulum resident proteome: Secreted ER Calcium Modulated Protein (SERCaMP) assay (AID 1508630); also: % is scaled to controls: 0 for no effect and ±100 for the full control effect
Outline: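 The SH-SY5Y reporter protocol was run at 3 concentrations up to 38.3 uM (primary) or 11 concentrations (follow-up): 16 h compound, 100 nM thapsigargin for 4 h, then extracellular luciferase luminescence.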

[7] = A High-Content qHTS Against Drug Library for the Identification of Small Molecules that Inhibit DYT1 Early Onset Primary Dystonia-Associated Cell Pathology (AID 1645839; calls by dose curve; also: series mostly up to about 46 µM)
Outline: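 High-content imaging quantified EGFP-TorsinA mislocalization in HEK293-derived cells inducibly expressing DYT1 mutant torsinA, after 48 h exposure to compound given together with tetracycline induction. Cell count served as a toxicity channel alongside %pathology.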

[8] = Tertiary RLuc qRT-PCR qHTS assay for Zika virus inhibitors (AID 1347169); also: nearly all actives have a fitted effect of over 55% in size; also: potency is read from the fitted curve at half-maximal effect
Outline: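 Vero cells (1,000 per well) plated overnight at 37 degrees C, treated with compound in DMSO, then infected with recombinant ZIKV-RLuc (Cambodian) at MOI 1-2 for 48-72 hrs. Live-cell Renilla luciferase substrate added; luminescence read after 1-1.5 hrs.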

[9] = target: Protein phosphatase 1D (Homo sapiens) (UniProt O15297); assay: Rhodamine-PBP qHTS Assay for Modulators of WT P53-Induced Phosphatase 1 (WIP1) (AID 1347425); also: % of control where 0% means no effect
Outline: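 WIP1 (5 nM final) was preincubated with compound for 1 hour at room temperature. It then dephosphorylated 10 uM VEPPL-pS-QETFS peptide in Tris-HCl pH 7.5 with 30 mM MgCl2. Released Pi was detected by 10 uM Rh-PBP fluorescence (ex 525/em 598 nm) read at 1-min intervals for 11 min, as delta f1 - f0.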

[10] = qHTS to identify inhibitors of the type 1 interferon - major histocompatibility complex class I in skeletal muscle: primary screen against the NCATS LOPAC collection (AID 1347405);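 also: lytic HiBiT luminescence reporting HLA-B protein level; % is scaled to controls: 0 for no effect and ±100 for the full control effect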
Outline: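 HLA-B HiBiT myoblasts, IFN-b 4 ng/ml, dexamethasone-free medium; compounds 7-pt 1:4.3 titration, top 46 uM final; 24 h at 37 C; Nano-Glo HiBiT lytic reagent, 10 min RT, luminescence.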

[11] = Validation qHTS assay for inhibitors of Activation Induced Cytidine Deaminase (AID): UDG Counterscreen signal (AID 1347427); also: 0% is about no effect
Outline: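 Fluorescence at 560 nm excitation, 665 nm emission reports UDG signal after 250 mM NaOH (2x) addition and 30 min. Enzymes (AID 1 uM, UDG 2 U/mL, at 4/3x) preincubated 10 min with compound, then 4 h with 4x 250 nM DJC20/DJC23 substrate at room temperature.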

[12] = target: Single-stranded DNA cytosine deaminase (Homo sapiens) (UniProt Q9GZX7); assay: Validation qHTS assay for inhibitors of Activation Induced Cytidine Deaminase (AID): AID signal (AID 1347429); also: % is scaled to controls: 0 for no effect and ±100 for the full control effect
Outline: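 AID+UDG coupled FRET deamination; cpds up to 114 uM final; DJC20/DJC23 substrate, 4 hr RT; NaOH stop, 30 min RT; read Ex 540/Em 590.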

[13] = Confirmatory qHTS for small molecule stabilizers of the endoplasmic reticulum resident proteome: Secreted ER Calcium Modulated Protein (SERCaMP) assay (AID 1508628); also: nearly all actives have a fitted effect of over 40% in size; also: potency is read from the fitted curve at half-maximal effect
Outline: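 GLuc-SERCaMP-expressing SH-SY5Y cells, pretreated 16 h with compound, are challenged with thapsigargin to empty ER calcium stores; after 4 h, coelenterazine is added directly to the medium and luminescence is imaged.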

[14] = Cell Viability qHTS for small molecule stabilizers of the endoplasmic reticulum resident proteome (AID 1508629); conditions: cell viability counter-screen, 100 nM thapsigargin for final 4 h
[15] = Vero cells viability qHTS for Zika virus inhibitors (AID 1347167); also: % is scaled to controls: 0 for no effect and ±100 for the full control effect
Outline: (§1)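 Luminescent ATP readout (CellTiter Glo) after 30 min at 37 degrees C gives viability; cells in DMEM + 4% FBS were treated 24 to 48 hours with compound, following overnight attachment.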

[16] = HepG2 cells viability qHTS for Zika virus inhibitors (AID 1347168); also: % is scaled to controls: 0 for no effect and ±100 for the full control effect
Outline: as §1

[17] = target: Calcium and integrin-binding protein 1 (Homo sapiens) (UniProt Q99828); assay: Validation qHTS for Identification of Calcium Integrin Binding protein 1 (CIB1) Competitor (AID 1508618); also: % is scaled to controls: 0 for no effect and ±100 for the full control effect
Outline: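 Fluorescence polarization with 1 uM CIB1-GST and 100 nM FITC-alphaIIb peptide in HEPES pH 7.4, NaCl, 5 mM CaCl2, Tween20. Compounds at up to 114 uM final, preincubated with protein 15 min; read after 15 min more at RT.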

[18] = test system: Zika virus NS2B-NS3 protease (linked); assay: 384 well plate NINDS AMC confirmatory qHTS for Zika virus inhibitors (AID 1347163); also: nearly all actives have a fitted effect of over 50% in size; also: potency is read from the fitted curve at half-maximal effect;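 as to activity change, negative = inhibition: linked protease at 5 30 or 60 nM final depending on run; fluorescence of AMC released from Ac-VKTGKR-AMC peptide cleaved by the protease; top concentration of the series differs between compounds; 0% = no-inhibitor control and -100% = no-enzyme control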
Outline: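 Enzyme (5, 30 or 60 nM final) first met test compounds for ~15 min. The AMC-tagged peptide Ac-VKTGKR-AMC followed at 30 microM. Fluorescence was then recorded at 25 min and scaled against no-enzyme and no-inhibitor wells.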

[19] = test system: Zika virus NS2B-NS3 protease (linked construct); assay: 384 well plate NINDS Rhodamine confirmatory qHTS for Zika virus inhibitors (AID 1347164); conditions: rhodamine-110 peptide substrate fluorescence;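 also: fluorescence from protease cleavage of Ac-LKRR-rhodamine 110 substrate; potency is read from the fitted curve at half-maximal effect; nearly all actives have a fitted effect of over 65% in size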
Outline: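 Linked protease at a final 5 nM, 30 nM or 60 nM was preincubated ~15 min with compounds, then given 10 microM Ac-LKRR-Rhodamine 110. Fluorescence (ex 485/em 538 nm) after 25 min in the dark at room temperature.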

[20] = target: Calcium and integrin-binding protein 1 (Homo sapiens) (UniProt Q99828); assay: Confirmatory qHTS for Identification of Calcium Integrin Binding Protein 1 (CIB1) Competitor (AID 1508617); also: % is scaled to controls: 0 for no effect and ±100 for the full control effect; nearly all actives have a fitted effect of over 65% in size
Outline: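 FP competition: CIB1-GST (1 uM final) in 5 mM HEPES pH 7.4, 125 mM NaCl, 5 mM CaCl2, 0.01% Tween20 preincubated 15 min RT with compounds (up to 114 uM), then FITC-alphaIIb peptide (100 nM), 15 min RT; Ex 480/Em 540.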

Chain of Calcium and integrin-binding protein 1 (Homo sapiens) (Q99828 whole entry, looked up): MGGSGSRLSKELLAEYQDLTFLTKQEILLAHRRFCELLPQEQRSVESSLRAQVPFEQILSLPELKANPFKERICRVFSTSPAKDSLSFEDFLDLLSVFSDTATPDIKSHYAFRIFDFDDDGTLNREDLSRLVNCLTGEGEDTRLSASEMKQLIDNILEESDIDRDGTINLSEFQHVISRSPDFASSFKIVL
Chain of Single-stranded DNA cytosine deaminase (Homo sapiens) (Q9GZX7 whole entry, looked up): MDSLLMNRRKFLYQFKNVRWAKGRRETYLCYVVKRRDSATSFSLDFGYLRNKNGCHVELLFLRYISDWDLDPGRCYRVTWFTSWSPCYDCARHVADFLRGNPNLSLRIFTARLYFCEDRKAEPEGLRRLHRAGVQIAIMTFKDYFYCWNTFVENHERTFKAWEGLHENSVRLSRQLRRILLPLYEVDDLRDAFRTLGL
Chain of Protein phosphatase 1D (Homo sapiens) (O15297 whole entry, looked up): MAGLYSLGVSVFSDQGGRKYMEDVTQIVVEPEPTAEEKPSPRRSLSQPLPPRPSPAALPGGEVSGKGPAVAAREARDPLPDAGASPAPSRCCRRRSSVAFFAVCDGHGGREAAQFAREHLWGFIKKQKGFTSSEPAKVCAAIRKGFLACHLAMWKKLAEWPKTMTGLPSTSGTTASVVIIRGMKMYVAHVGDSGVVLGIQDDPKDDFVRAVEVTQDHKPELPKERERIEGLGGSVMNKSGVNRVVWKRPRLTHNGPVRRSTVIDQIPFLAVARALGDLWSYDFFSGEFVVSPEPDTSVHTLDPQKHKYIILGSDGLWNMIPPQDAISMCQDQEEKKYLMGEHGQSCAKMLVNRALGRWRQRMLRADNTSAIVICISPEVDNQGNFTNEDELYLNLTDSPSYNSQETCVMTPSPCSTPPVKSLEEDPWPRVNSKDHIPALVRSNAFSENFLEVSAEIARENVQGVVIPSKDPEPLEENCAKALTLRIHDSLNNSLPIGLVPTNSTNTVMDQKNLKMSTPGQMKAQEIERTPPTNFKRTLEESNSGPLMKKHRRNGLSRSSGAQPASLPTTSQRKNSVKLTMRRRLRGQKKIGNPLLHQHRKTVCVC

CNC[C@H](O)[C@@H](O)[C@H](O)[C@H](O)CO
inactive: Potency [1] | Potency [2] | Potency [3] | outcome [4] | Potency [5] | Potency [6] | Potency [7]

O=C(CCCCC(=O)Nc1c(I)cc(I)c(C(=O)O)c1I)Nc1c(I)cc(I)c(C(=O)O)c1I
inactive: activity change, negative = inhibition [8] 2.99% [at 5.25 µM] | Potency [1] | Potency [3] | outcome [9] | outcome [4] | Potency [5] | Potency [6]

O=C(COCCOCCOCC(=O)Nc1c(I)cc(I)c(C(=O)O)c1I)Nc1c(I)cc(I)c(C(=O)O)c1I
inactive: Potency [8] | Potency [1] | Potency [3] | outcome [9] | outcome [4]

O=[N+]([O-])c1cncn1CCN1CCOCC1
inactive: Potency [1] | Potency [2] | Potency [3] | outcome [4]

O=C1NC(c2cccc([N+](=O)[O-])c2)=CCN1c1ccccc1O
active: Potency [13] 3.16 µM
inactive: Potency [10] | outcome [11] | outcome [12] | outcome [4] | Potency [5] | max response [14] 23.5% and 15.8% | Potency [6]

N[C@@H](Cc1cc(I)c(O)c(I)c1)C(=O)O
inactive: outcome [15] | outcome [16] | Potency [8] | Potency [13] | max response [14] 10.7% | Potency [6] | Potency [7]
active: Potency [3] 20 µM

C[N+](C)(C)CCO
inactive: Potency [10] | outcome [11] | outcome [12] | outcome [4] | outcome [17] | Potency [6]

CN(C)[C@@H]1C(=O)C(C(N)=O)=C(O)[C@@]2(O)C(=O)C3=C(O)c4c(O)cccc4C[C@H]3C[C@@H]12
active: Potency [18] 126 µM
inactive: Potency [1] | Potency [3] | outcome [9] | outcome [4] | Potency [5] | Potency [7]

CN1CC(=O)N2[C@H](c3ccc4c(c3)OCO4)c3[nH]c4ccccc4c3C[C@@H]2C1=O
inactive: Potency [1] | Potency [2] | Potency [3] | outcome [9] | outcome [4] | Potency [6] | Potency [7]

CC1(C)O[C@@H]2C[C@H]3[C@@H]4CCC5=CC(=O)C=C[C@]5(C)[C@@]4(F)[C@@H](O)C[C@]3(C)[C@]2(C(=O)CO)O1
inactive: Potency [1] | Potency [2] | Potency [3] | outcome [9] | outcome [4] | Potency [5] | Potency [6] | Potency [7]

CCCCCCOC(=O)NC(=N)c1ccc(NCc2nc3cc(C(=O)N(CCC(=O)OCC)c4ccccn4)ccc3n2C)cc1
inactive: Potency [1] | Potency [2] | Potency [3] | outcome [9] | Potency [5]

COC(=O)C1=CO[C@@H](O)[C@@H]2C(CO)=CC[C@H]12
inactive: Potency [10] | outcome [11] | outcome [12] | outcome [4] | outcome [17] | Potency [5]

O=C(O)C(=O)Nc1cccc(-c2nn[nH]n2)c1
inactive: Potency [1] | Potency [2] | Potency [3] | outcome [9] | Potency [5] | Potency [7]

CCC(=O)O[C@H]1[C@H](O[C@@H]2[C@@H](C)[C@H](O[C@H]3C[C@@](C)(OC)[C@@H](O)[C@H](C)O3)[C@@H](C)C(=O)O[C@H](CC)[C@@](C)(O)[C@H](O)[C@@H](C)C(=O)[C@H](C)C[C@@]2(C)O)O[C@H](C)C[C@@H]1N(C)C
inactive: outcome [15] | outcome [16] | Potency [8] | Potency [1] | outcome [9] | outcome [4] | Potency [5] | max response [14] 17.4% | Potency [7]
active: Potency [18] 355 µM | Potency [19] 63.1 µM | Potency [13] 20 µM

O=[N+]([O-])c1ccc(-c2nc(-c3ccc(F)cc3)c(-c3ccncc3)[nH]2)cc1
inactive: outcome [11] | outcome [12] | outcome [4] | outcome [17] | Potency [5]
active: Potency [8] 4.66 µM

COc1ccccc1N1CCN(CCN2C(=O)CC3(CCCC3)CC2=O)CC1
inactive: Potency [10] | outcome [11] | outcome [12] | outcome [4] | outcome [17] | Potency [5] | Potency [6]

CN(C)c1cc2c(Nc3ccc4c(cnn4Cc4ccccc4)c3)ncnc2cn1
inactive: Potency [10] | outcome [11] | outcome [12] | outcome [4] | outcome [17]

O=C(O)[C@H](O)[C@@H](O)[C@H](O[C@@H]1O[C@H](CO)[C@H](O)[C@H](O)[C@H]1O)[C@H](O)CO
inactive: Potency [1] | Potency [2] | Potency [3] | outcome [9] | outcome [4] | Potency [5] | Potency [6]

C[C@H]1C[C@H]2[C@@H]3CCC4=CC(=O)C=C[C@]4(C)[C@H]3C(=O)C[C@]2(C)[C@@]1(O)C(=O)CO
inactive: Potency [1] | Potency [2] | Potency [3] | outcome [9] | Potency [5] | Potency [6] | Potency [7]

O=C1NC(=O)/C(=C/c2ccc3c(c2)OC(F)(F)O3)S1
active: Potency [18] 7.94 µM | Potency [19] 5.01 µM | Potency [8] 11.7 µM
inactive: outcome [16] | Potency [2] | outcome [11] | outcome [12] | outcome [4] | Potency [5] | Potency [6]

CN1CCCN=C1/C=C/c1cccs1
inactive: Potency [1] | Potency [2] | Potency [3] | outcome [9] | outcome [4] | Potency [5] | Potency [7]

Brc1ccc([C@H]2CN3CCSC3=N2)cc1
inactive: Potency [10] | outcome [11] | outcome [12] | outcome [4] | outcome [17] | Potency [5] | Potency [6]

Cc1nn(-c2ccccc2)c(C)c1/C=N/N1CCN(Cc2ccccc2)CC1
inactive: Potency [10] | outcome [11] | outcome [12] | outcome [4] | outcome [17] | Potency [5]

O=C(Nc1ccc(S(=O)(=O)N2CCOCC2)cc1)c1cc(Cl)ccc1NS(=O)(=O)c1ccc(Cl)s1
inactive: Potency [18] | outcome [15] | outcome [16] | Potency [1] | Potency [2] | outcome [4] | Potency [20] | Potency [6]
active: Potency [19] 10 µM | Potency [3] 11.2 µM

NCC(=O)O
inactive: Potency [1] | Potency [3]
